Data from PubChem BioAssay (NCATS).
Results filed as inconclusive are left out. Calls of active or inactive are those of the source. Calls come from the whole dose curve.

Assay: Primary qHTS to identify inhibitors of SARS-CoV-2 cell entry (AID 1645846); note: nearly all actives have a fitted effect of over 45% in size
Conditions: SARS-CoV-2 pseudovirus cell entry assay, luminescence; activity change, negative = inhibition: at 57.1 µM (top of the series) unless noted; series mostly up to 57.1 µM
Text: Assay Provider: Wei Zheng, Ph.D.
National Center for Advancing Translational Sciences, National Institute of Health, Rockville, MD.
SARS-CoV-2 spike protein, within the viral envelope, mediates viral attachment and infection of host cells. The SARS-CoV-2 spike protein specifically binds to the host receptor ACE2 (Angiotensin-converting enzyme 2). This interaction promotes endocytosis of the viral particle, additional events lead to viral-host cell membrane fusion and release of the viral contents, allowing viral replication.
While SARS-CoV-2 requires BSL-3 facilities for live virus work, pseudotyped partices (PP) that incorporate SARS-CoV-2 spike proteins without replication elements could facilitate studies on viral entry mechanisms in a BSL-2 setting. This PP cell entry assay could also enable screening of small molecule compound libraries in BSL-2 setting to identify inhibitors of SARS-CoV-2 cell entry.
PROTOCOL TABLE (format as described by Inglese J, Shamu CE and Guy RK. 2007)
SEQUENCE No. (e.g., 1, 2, 3, etc.); […] (e.g., Cells, Incubation, Reagent, etc.); VALUE and DESCRIPTION.
1. Cells. Seed 1500 HEK293-ACE2 cells (Expi293F with stable expression of human ACE2) in 2 uL/well media (DMEM, 10% FBS, 1x L-glutamine, 1x Pen/Strep, 1 ug/ml puromycin) in white 1536-well assay plates (Greiner #782073).
2. Incubation. Incubate at 37C with 5% CO2 overnight (~16 h).
3. Compounds. Dispense 23 nL/well compounds in DMSO via pin transfer.
4. Incubation. Incubate for 1 hr at 37C 5% CO2.
5. Reagent. Dispense 2 uL/well of SARS-CoV-2-S pseudotyped particles. [a] PPs are produced with murine leukemia virus pseudotyping. [b] SARS-CoV-2-S is Wuhan-Hu-1 sequence (BEI #NR-52420) with C-terminal 19 amino acid truncation.
6. Centrifuge. […]
7. Incubation. Incubate at for 48 hr at 37C 5% CO2
8. Centrifuge. Remove supernatant with gentle centrifugation using a Blue Washer (BlueCat Bio).
9. Reagent. Dispense 4 uL/well of Bright-Glo Luciferase detection reagent (Promega #E2620).
10. Incubation. Incubate for 5 min at room temperature.
11. Detection. Read luminescence signal (Viewlux plate reader, PerkinElmer). Data was normalized with wells containing SARS-CoV-2-S PP as 100%, and wells containing bald PP (no fusion protein) as 0%.
Potency is the fitted concentration of half-maximal effect.

| SMILES | activity change, negative = inhibition | outcome | Potency |
| --- | --- | --- | --- |
| CC(C)(N)c1ccc(-c2nc3ccccc3nc2-c2ccccc2)cc1 | -19.6% | – | – |
| CC(O)[C@H]1CC[C@H]2[C@@H]3CC[C@@H]4C[C@@H](O)CC[C@]4(C)[C@H]3CC[C@]12C (stereo not given in full) | -11.6% [at 114 µM] | – | – |
| CN1C(C(=O)Nc2ccccn2)=C(O)c2sc(Cl)cc2S1(=O)=O | 2.28% | – | – |
| CCc1cc2c(cc1N1CCC(N3CCOCC3)CC1)C(C)(C)c1[nH]c3cc(C#N)ccc3c1C2=O | -34.9% [at 27.1 µM] | inactive [at 27.1 µM] | – |
| N[C@@H](CC(=O)O)C(=O)O | – | inactive [at 5.25 µM] | – |
| CCCCCCCCCCCC1=C(O)C(=O)C=C(O)C1=O | – | inactive | – |
| CS(=O)(=O)c1ccc(-c2cnc(N)c(C(=O)Nc3ccccc3)n2)cc1 | -1.17% | – | – |
| Cc1c(C(N)=O)cc([N+](=O)[O-])cc1[N+](=O)[O-] | – | inactive | – |
| Cc1cc(O)c2c(c1)C(=O)c1cccc(O)c1C2=O | -17% | – | – |
| N#Cc1c(N(CC(=O)O)CC(=O)O)sc(C(=O)O)c1CC(=O)O | – | inactive [at 0.702 µM] | – |
| Nc1nc(N)c2nc(CNc3ccc(C(=O)NC(CCC(=O)O)C(=O)O)cc3)cnc2n1 (stereo not given) | – | inactive | – |
| CC(C)C[C@@H](N)[C@H](O)C(=O)N[C@H](C(=O)N[C@H](C(=O)N[C@@H](CC(=O)O)C(=O)O)C(C)C)C(C)C | -14% | – | – |
| C[C@H](NCc1ccc(OCc2cccc(F)c2)cc1)C(N)=O | – | inactive | – |
| NC(=O)[C@@H](CCC(F)(F)F)N(Cc1ccc(-c2ncon2)cc1F)S(=O)(=O)c1ccc(Cl)cc1 | -47.2% | – | – |
| CCn1nnc2c(N3CCOCC3)nc(-c3ccc(NC(=O)Nc4ccc(C(=O)N5CCN(C)CC5)cc4)cc3)nc21 | -84.5% | – | – |
| C[C@@H]1CC[C@@]2(OC1)OC1CC3C4CC=C5CC(O)CCC5(C)C4CCC3(C)C1[C@@H]2C (stereo not given in full) | -1.34% | – | – |
| Cc1cc(Nc2cc(NC(=O)c3c(Cl)cccc3Cl)ccn2)nc(N)n1 | – | – | 1.41 µM (active) |
| COc1ccc(-c2ccc3ncc4c(c3c2)n(-c2ccc(N3CCNCC3)c(C(F)(F)F)c2)c(=O)n4C)cn1 | – | – | 3.16 µM (active) |
| CCc1ccc(C(=O)Nc2cc(CN3CCN(C)CC3)cc(C(F)(F)F)c2)cc1C#Cc1cnc2ccnn2c1 | – | – | 22.4 µM (active) |
| NC(=O)Nc1sc(-c2ccc(F)cc2)cc1C(N)=O | -30.6% | – | – |

| SMILES | activity change, negative = inhibition | outcome | Potency |
| --- | --- | --- | --- |
| Cc1c(F)cc(C(=O)NC2CC2)cc1-c1ccc(C(=O)NCC(C)(C)C)cn1 | -35.5% | – | – |
| C[C@H]1[C@@H](OC(=O)CCC(=O)O)O[C@@H]2O[C@@]3(C)CC[C@@H]4[C@H](C)CC[C@@H]1[C@@]24OO3 | – | – | 3.16 µM (active) |
| C[C@@H](c1ncncc1F)[C@](O)(Cn1cncn1)c1ccc(F)cc1F | -26.1% | – | – |
| O=[N+]([O-])c1cn2c(n1)OC[C@@H](OCc1ccc(OC(F)(F)F)cc1)C2 | -9.12% | – | – |
| CCCCOc1c(C(=O)c2c(F)cc(C)cc2F)cnc2n[nH]cc12 | – | – | 1.12 µM (active) |
| CN1C(=O)C[C@H](C(=O)N[C@@H](Cc2cnc[nH]2)C(=O)N2CCC[C@@H]2C(N)=O)NC1=O | – | inactive; activator | – |
| C[C@@H]1CN(Cc2ccc(F)cc2)[C@@H](C)CN1C(=O)c1cc2c(C(=O)C(=O)N(C)C)cn(C)c2cc1Cl | -24.1% | – | – |
| CNC(=O)[C@H](Cc1ccccc1)NC(=O)[C@H](CC(C)C)[C@H](CSc1cccs1)C(=O)NO | -35.2% | – | – |
| CC(NCCc1ccc(O)cc1)C(O)c1ccc(O)cc1 (stereo not given) | -5.33% | – | – |
| CCC[C@H](Nc1nc(-c2ccc(NC(=O)NCC)c(OC)c2)ncc1C)c1cccnc1 | -93.9% | – | – |
| CC[C@@]1(O)C(=O)OCc2c1cc1n(c2=O)Cc2cc3cc(O)ccc3nc2-1 | -96.4% | – | – |
| C[S+](C)CCC(N)C(=O)O (stereo not given) | -29.8% | – | – |
| COC1CCC(C(=O)c2ccc3nc4c(cc3c2)CCCO4)CC1 (stereo not given) | – | inactive | – |
| CCOc1nc2cccc(C(=O)OCc3oc(=O)oc3C)c2n1Cc1ccc(-c2ccccc2-c2noc(O)n2)cc1 | -28.5% | – | – |
| CC1=C(CC(=O)O)c2cc(F)ccc2C1=Cc1ccc(S(C)=O)cc1 (stereo not given) | -11.8% | – | – |
| CN(C)c1ccc(-c2nc3ncc(Cl)c(N4CCN(CC(=O)Nc5nccs5)CC4)c3[nH]2)cc1 | -16% [at 27.1 µM] | – | – |
| CCn1c(C(=O)N(C2CC2)C2CC2)cc2c3c(ncn3C)c(Nc3cc(C)n(C)n3)nc21 | -14.3% | – | – |
| CCS(=O)(=O)N1CCC([C@@H](C)n2c(C)c(C(=O)NCc3c(OC)cc(C)[nH]c3=O)c3ccccc32)CC1 | – | inactive | – |
| COc1cc2c(Nc3ccc(NC(=O)c4ccccc4)cc3)ncnc2cc1OCCCN1CCOCC1 | – | – | 7.94 µM (active) |
